The results in this text go back to PubChem BioAssay (NCATS).

Test [1] has as its system NIH3T3. The experiment in a line: Cytotoxic Profiling of Annotated Libraries Using Quantitative High-Throughput Screening (AID 1296008). The following applies: Five cell lines viability, CellTiter-Glo ATP luminescence, 48-72 h; max response: active compounds read low. A digest of the protocol:
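Cells exposed to compounds for 48 or 72 hr at 37 degrees Celsius. Viability read as ATP-coupled luminescence with CellTiter-Glo after 10 min at room temperature.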

Test [2] relates to MCC-13. Briefly: qHTS assay to identify novel small-molecules to repurpose for Merkel cell carcinoma treatment (AID 1296009). The settings on record: MCC and control cell lines, CellTiter-Glo viability, 72 h; series mostly up to 46 µM. A digest of the protocol:
(§1)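 Cells were treated for 72 hr at 37 degree celsius with compounds in 8- or 11-point dose response. Viability was read by CellTiter-Glo luminescence, normalized to no-cell (cytotoxicity) and DMSO controls.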
On the technique in general: qHTS replaces the single test concentration by a dilution series.

The test system of test [3] is MCC-26. The description is as above. The following applies: MCC and control cell lines, CellTiter-Glo viability, 72 h; series mostly up to 46 µM. A digest of the protocol: as §1
A general note: In ATP-based viability assays light output follows the ATP content of the culture.

Test [4] relates to MKL-1. The test is described as above. The following applies: MCC and control cell lines, CellTiter-Glo viability, 72 h; series mostly up to 46 µM. The gist of the method:
as §1

For test [5], the system named is MKL-2. The test is described as above. The settings on record: MCC and control cell lines, CellTiter-Glo viability, 72 h; series mostly up to 46 µM. A digest of the protocol: as §1
In test [6] the test system is UISO. Described as above. The settings on record: MCC and control cell lines, CellTiter-Glo viability, 72 h; series mostly up to 46 µM. The gist of the method: as §1
Test [7] deals with WaGa. The description is as above. The settings on record: MCC and control cell lines, CellTiter-Glo viability, 72 h; series mostly up to 46 µM. A digest of the protocol:
as §1

Test [8] relates to NIH3T3. The test is described as above. The settings on record: MCC and control cell lines, CellTiter-Glo viability, 72 h; at 44.8 µM (top of the series) unless noted. The gist of the method:
as §1

“And” between values parts separate entries of the source, which are not always exact repeats. Equal entries are not always repeated. Results filed as inconclusive are left out. Unmarked numbers belong to inactive results. The source made the active and inactive calls. Calls follow the shape of the dose curve; as a rule, active = well fitted inhibition curve with a large enough effect; inconclusive = small, poorly fitted or top-dose-only effect; inactive = flat fitted curve, though single readings scatter.
% is scaled to controls: 0 for no effect and ±100 for the full control effect; potency is read from the fitted curve at half-maximal effect.
Also: nearly all actives have a fitted effect of over 60% in size.

With `NC(=O)c1cnc(-c2ccc(C3(N)CCC3)cc2)c(-c2ccccc2)c1`, in test [1], the max response is 4.42%. Also, the Potency entry in test [2], in test [3], in test [4], in test [5], in test [6] and in test [7] was “inactive” throughout.

For the compound `COc1ccc2cccc(CCNC(C)=O)c2c1`, the max response in test [1] is -3.32%. The Potency entry in test [2], in test [3], in test [4], in test [5], in test [6] and in test [7] was “inactive” throughout.

Regarding `COc1ccc2c(Oc3ccc(NC(=O)c4c(C)n(CC(C)(C)O)n(-c5ccccc5)c4=O)cc3F)ccnc2c1`, the Potency in test [1] is 8.33 µM (active) and 10.3 µM (active). Besides, the Potency result in test [2], in test [3], in test [4], in test [5] and in test [7] was “inactive” each time.

For the compound `O=C1C[C@@H](c2ccc(O)cc2)Oc2cc(O)cc(O)c21`, the max response in test [1] was 1.63%. The Potency result in test [2], in test [3], in test [4], in test [5], in test [6] and in test [7] was “inactive” throughout.

`O=c1cc(-c2ccccc2)oc2cc(O)c(O)c(O)c12`: in test [1], the max response was -19.1%. The Potency result in test [2], in test [3], in test [4] and in test [6] was “inactive” each time.

`Cn1cc(C=C2C(=O)Nc3cccnc32)c2ccccc21`: in test [1], the max response is -5.8%. Besides, the Potency result in test [2], in test [3], in test [4], in test [5], in test [6] and in test [7] was “inactive” throughout.

Take `O=c1cc(-c2ccc(O)cc2)oc2cc(O)cc(O)c12`: in test [1], the max response is -14.4%. Also, the Potency result in test [2] and in test [3] was “inactive” each time. Moreover, the figures for the Potency in test [4], in test [5] and in test [7] were 2.35 µM (active), 1.66 µM (active) and 2.09 µM (active), respectively.

For `COc1ccc(C2CC(c3ccccc3)=NN2c2ccc(S(N)(=O)=O)cc2)cc1` (centres undefined), the max response in test [1] was -14.6% and -17.5%. Also, the Potency result in test [2], in test [3], in test [4], in test [5] and in test [7] was “inactive” throughout.

For the compound `CC(C)(Cc1ccc2ccccc2c1)NC[C@@H](O)COc1cccc(Cl)c1C#N`, the max response in test [1] is -24.7%. Also, the Potency result in test [2], in test [3], in test [4] and in test [6] was “inactive” throughout.

With `CCOC(CN1C(=O)[C@](CC(=O)Nc2ccc(C)cc2)(NC(=O)Nc2ccc(C)cc2)c2ccccc21)OCC`, the max response in test [1] is -3.18%. Also, the Potency result in test [2], in test [3], in test [4], in test [6] and in test [7] was “inactive” in each case.

With `COC(=O)C1=CO[C@@H](O)[C@@H]2C(CO)=CC[C@@H]12`, the outcome in test [1] and in test [8] was inactive. In addition, the Potency entry in test [2] and in test [3] was “inactive” each time. The Potency in test [5] is 9.35 µM (active).

As to `COc1cc(Nc2ncc(F)c(Nc3ccc4c(n3)NC(=O)C(C)(C)O4)n2)cc(OC)c1OC`, the Potency in test [1] is 8.2 µM (active). Also, the Potency result in test [2], in test [3], in test [4], in test [5], in test [6] and in test [7] was “inactive” throughout.

For `NC(CO)(CO)CCc1ccc(Sc2cccc(OCc3ccccc3)c2)cc1Cl`, the Potency is 16.6 µM (active) in test [1], 13.2 µM (active) in test [4], 23.5 µM (active) in test [5] and 5.26 µM (active) in test [7]. Also, the Potency result in test [2] and in test [3] was “inactive” in each case.

For the compound `O=C(Nc1cccc(Br)c1)c1cccc(S(=O)(=O)N2CCCCCC2)c1`, in test [1], the max response was -21.3%. The Potency entry in test [2], in test [3], in test [4], in test [5] and in test [7] was “inactive” throughout.

On to `NC(=O)c1cccc2[nH]c(-c3ccc([C@H]4CCCN4)cc3F)nc12`, for which the max response in test [1] is 0.71%. Also, the Potency result in test [2] and in test [3] was “inactive” in each case. The Potency is 20.9 µM (active) in test [4], 2.35 µM (active) in test [5] and 20.9 µM (active) in test [7].

With `CC[C@H]1OC(=O)[C@H](C)C(=O)[C@H](C)[C@@H](O[C@H]2O[C@H](C)C[C@H](N(C)C)[C@@H]2O)[C@](C)(OC)C[C@@H](C)C(=O)[C@H](C)[C@H]2N(CCCCn3cnc(-c4cccnc4)c3)C(=O)O[C@]12C`, the max response in test [1] was -10.2%. Besides, the Potency entry in test [2], in test [3], in test [4], in test [5], in test [6] and in test [7] was “inactive” throughout.

Regarding `N#CC(=C(N)Sc1ccccc1N)C(C#N)=C(N)Sc1ccccc1N`, in test [1], the max response is -4.19%. In addition, the Potency result in test [2], in test [3], in test [4] and in test [7] was “inactive” throughout. The Potency in test [6] is 1.05 µM (active).

Take `O=C(Nc1ccccc1Br)N[C@@H]1CCN(c2ccc(C(F)(F)F)cn2)C1`: the max response in test [1] is -2.32%. In addition, the Potency entry in test [2], in test [3], in test [4], in test [5], in test [6] and in test [7] was “inactive” each time.

With `O=C(O)[C@H]1O[C@H](Oc2cc3oc(-c4ccccc4)cc(=O)c3c(O)c2O)[C@H](O)[C@@H](O)[C@H]1O`, in test [1], the max response is -17.6%. In addition, the Potency result in test [2], in test [3], in test [4], in test [6] and in test [7] was “inactive” each time.

As for `CNC(=O)c1ccccc1Sc1ccc2c(C=Cc3ccccn3)n[nH]c2c1`, the values for the Potency in test [1] and in test [7] were 3.72 µM (active) and 11.8 µM (active), respectively. In test [3], the Potency result is “inactive”.

Turning to `Cc1ccn(-c2ccc(-c3ncco3)cc2)c(=O)c1-c1ccc2nc(N)ncc2c1`, in test [1], the Potency was 16.6 µM (active) and 6.51 µM (active). The Potency result in test [2], in test [4] and in test [7] was “inactive” each time.

For `NS(=O)(=O)c1cccc2c1C(=O)c1cccc(O)c1C2=O`, the Potency in test [1] was 0.935 µM (active); in test [4] it was 0.132 µM (active); in test [5], 0.264 µM (active); in test [6], 0.662 µM (active); in test [7], 0.132 µM (active).

On to `CC(C)(C(=O)NCC(F)(F)C(F)(F)F)C(=O)N[C@@H]1C(=O)Nc2ccccc2-c2ccccc21`, for which the result in test [1] and in test [8] was inactive. Also, the Potency entry in test [2] and in test [3] was “inactive” throughout.

Consider `OC[C@H]1O[C@@H](Oc2cc(O)cc(C=Cc3ccc(O)cc3)c2)[C@H](O)[C@@H](O)[C@H]1O`, for which the max response in test [1] is 2.83%. Moreover, the Potency entry in test [2], in test [4], in test [5], in test [6] and in test [7] was “inactive” throughout.

With `CO[C@H]1C[C@@H]2CC[C@@H](C)[C@@](O)(O2)C(=O)C(=O)N2CCCC[C@@H]2C(=O)O[C@H]([C@H](C)C[C@@H]2CC[C@H](OCCO)[C@H](OC)C2)CC(=O)[C@H](C)C=C(C)[C@@H](O)[C@@H](OC)C(=O)[C@H](C)C[C@H](C)C=CC=CC=C1C`, the Potency in test [1] was 8.33 µM (active); in test [6], 0.833 µM (active). The Potency result in test [2] and in test [5] was “inactive” in each case.

For the compound `O=C(CCc1ccc(O)cc1)c1c(O)cc(O)cc1O[C@@H]1O[C@H](CO)[C@H](O)[C@H](O)[C@H]1O`, the max response in test [1] was -7.96%. For the same compound, the Potency result in test [2], in test [4], in test [6] and in test [7] was “inactive” each time.

As to `C=C1C(=O)[C@@]23C(CC[C@@H]1[C@H]2O)[C@@]12CO[C@]3(O)[C@@H](O)[C@@H]1C(C)(C)CC[C@@H]2O` (some centres undefined), the Potency in test [1] was 18.7 µM (active); in test [2], 16.6 µM (active); in test [4] it was 1.18 µM (active); in test [5], 0.935 µM (active); in test [6], 14.8 µM (active); in test [7], 0.833 µM (active).

Regarding `Cc1ccc(F)c(NC(=O)Nc2ccc(-c3cccc4[nH]nc(N)c34)cc2)c1`, the max response in test [1] was -7.65%. For the same compound, the Potency result in test [2], in test [5] and in test [7] was “inactive” throughout.

Regarding `CC(=NNC(=S)N1CCC1)c1ccccn1`, the Potency is 0.0187 µM (active) in test [1], 0.0743 µM (active) in test [2], 0.0033 µM (active) in test [6] and 0.0007 µM (active) in test [7]. For the same compound, the Potency result in test [4] and in test [5] was “inactive” each time.

Consider `O=C1c2c(O)cc(O)cc2O[C@H](c2cc(O)c(O)c(O)c2)[C@H]1O`, for which the max response in test [1] is 4.33%. For the same compound, the Potency entry in test [2], in test [3] and in test [6] was “inactive” each time. Besides, the Potency in test [7] was 2.35 µM (active).

For `CC(C)NCC(O)COc1cccc2[nH]ccc12` (centres undefined), the max response in test [1] was -7.28% and 1.44%. Also, the Potency entry in test [2], in test [4], in test [5], in test [6] and in test [7] was “inactive” throughout.

Take `CN1CCN(CCOc2cc(OC3CCOCC3)c3c(Nc4c(Cl)ccc5c4OCO5)ncnc3c2)CC1`: in test [1], the Potency was 1.66 µM (active) and 651 nM (active). Also, the Potency entry in test [4], in test [5], in test [6] and in test [7] was “inactive” each time.

For `Cc1cc(OCCCc2c(C(=O)O)n(Cc3cccnc3)c3c(-c4c(COc5ccc(N6CCN([S+](C)(=O)[O-])CC6)cc5)nn(C)c4C)cccc23)cc(C)c1Cl`, the max response in test [1] is -3.92%. Also, the Potency result in test [2], in test [4], in test [5], in test [6] and in test [7] was “inactive” each time.

`CC(C)(C)c1ccc(C(O)CCCN2CCC(C(O)(c3ccccc3)c3ccccc3)CC2)cc1` (centres undefined): in test [1], the max response is -3.57%. Also, the Potency entry in test [2], in test [4], in test [5], in test [6] and in test [7] was “inactive” each time.

On to `CN[C@@H](C)C(=O)N[C@H]1CN(C(=O)CC(C)C)CC[C@H]2CC[C@@H](C(=O)NC(c3ccccc3)c3ccccc3)N2C1=O`, for which the max response in test [1] was -2.17% and -4.72%. The Potency result in test [2] and in test [5] was “inactive” each time.

As to `CC(=O)Nc1ccc([C@H](C)C(=O)Nc2ncc(C(C)C)s2)cc1`, the Potency in test [1] is 8.33 µM (active) and 9.2 µM (active); in test [5] it was 9.35 µM (active); in test [6], 7.43 µM (active).
